Measurements published in PubChem BioAssay (EPA / NIEHS).
Inconclusive results are not listed. Active and inactive are the calls of the source. How the source made its calls: active means hit-call score of the fitted dose curve at least 0.9, where 1 is the maximum; inconclusive means response in the unintended direction; inactive means score below 0.9. Where a SMILES comes first, the peptide text is derived from it. Bridges are numbered along the chain shown (N, C = ends).

system: not listed separately; experiment: TOX21_p53_BLA_p3_viability: Viability Assessment in the Tox21 HCT-116 p53 Agonism Beta-lactamase Assay, Phase 3 (AID 2283593);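 further: cells exposed to compound for 16 h before reading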
Procedure, shortened: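 Cellular ATP was quantified by CellTiter-Glo luminescence, read after 30 min at room temperature. Beforehand, HCT116 cells (4000/well) received compound 5 h post-seeding, 217-fold diluted from DMSO, then incubated 16 h at 37C.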

Structure (SMILES)	outcome	AC50
Cc1ccc(C(C)(C)c2ccc(C)cc2)cc1	inactive	
CCCCNC(=O)NCCCC	inactive	
N[C@@H](CSCCCO)C(=O)O	inactive	
CCNS(=O)(=O)c1ccc(C)cc1	inactive	
CN(C)C(=O)Oc1ccc[n+](C)c1	inactive	
CCCCOc1ccc(OCCCN2CCOCC2)cc1	inactive	
C=C1C(=O)O[C@H]2[C@H]1CC/C(C)=C/CC[C@@]1(C)O[C@@H]21	inactive	
N[C@H]1CN(c2c(F)cc3c(=O)c(C(=O)O)cn(C4C[C@H]4F)c3c2Cl)CC12CC2 (stereo partly specified)	inactive	
CC(C(=O)O)c1ccc2c(c1)Cc1cccnc1O2 (stereo unspecified)	inactive	
O=C(O)c1ccc(NC(=O)[C@H](Cc2ccc(O)cc2)NC(=O)c2ccccc2)cc1	inactive	
O=C(Cn1c(=O)sc2ccc(Cl)cc21)N1CCN(CCO)CC1	inactive	
CN[C@@H]1[C@@H](O)[C@@H](O[C@@H]2[C@@H](O)[C@H](O[C@H]3O[C@H](CN)[C@@H](O)[C@H](O)[C@H]3O)[C@@H](N)C[C@H]2NC(=O)C(O)CN)OC[C@]1(C)O (stereo partly specified)	inactive	
CC1=C(/C=C/C(C)=C/C=C/C(C)=C/C=C/C=C(C)/C=C/C=C(C)/C=C/C2=C(C)C(=O)CCC2(C)C)C(C)(C)CCC1=O	inactive	
O[C@@H]1CO[C@H]2[C@@H]1OC[C@@H]2O		43.1 µM (active)
COC(=O)c1cc(C(=O)OC)cc(S(=O)(=O)O)c1	inactive	
Cc1ccc(N)nc1	inactive	
C[C@H]1O[C@H](O[C@H]2[C@H](O)[C@@H](O)[C@@H](O[C@H]3[C@H](O)[C@@H](O)[C@H](O)O[C@@H]3CO)O[C@@H]2CO)[C@H](O)[C@@H](O)[C@@H]1N[C@H]1C=C(CO)[C@@H](O)[C@H](O)[C@H]1O	inactive	
NCCCC[C@H](NC(=O)[C@@H]1CCCN1C(=O)[C@@H]1CSSC[C@H](NC(=O)CNC(=O)CNC(=O)CN)C(=O)N[C@@H](Cc2ccc(O)cc2)C(=O)N[C@@H](Cc2ccccc2)C(=O)N[C@@H](CCC(N)=O)C(=O)N[C@@H](CC(N)=O)C(=O)N1)C(=O)NCC(N)=O (H-GGGCYFQNCPKG-NH2; disulfide 4-9)	inactive	
BrC(Br)C(Br)Br	inactive	

Structure (SMILES)	outcome	AC50
O=C(/C=C/c1ccc(O)c(O)c1)O[C@@H](C(=O)O)[C@@H](OC(=O)/C=C/c1ccc(O)c(O)c1)C(=O)O	inactive	
COc1cc2c(cc1OC)C(C(C(=O)N(CCc1ccc(OC)c(OC)c1OC)CCc1ccc(OC)c(OC)c1OC)c1ccccc1)=NCC2 (stereo unspecified)	inactive	
Oc1ccc(CCNCCCCCCNCCc2ccccc2)cc1O	inactive	
NCCCC(O)(P(=O)(O)O)P(=O)(O)O	inactive	
Cc1ccccc1C(=O)Nc1ccc(C(=O)N2CCCC(O)c3cc(Cl)ccc32)c(C)c1 (stereo unspecified)	inactive	
O=C(O)c1cc(C(=O)O)cc(C(=O)O)c1	inactive	
CCOC(=O)[C@H](CCc1ccccc1)N[C@@H](C)C(=O)N1Cc2cc(OC)c(OC)cc2C[C@H]1C(=O)O	inactive	
CC(C)(O)CCC(C)(C)O	inactive	
CC1CCCCN1CCCOC(=O)c1ccccc1 (stereo unspecified)	inactive	
CN1CCCC(CC2c3ccccc3Sc3ccccc32)C1 (stereo unspecified)	inactive	
O=S(=O)(O)c1cccc(S(=O)(=O)O)c1	inactive	
CCCCCCCCCCCCCCCC(=O)O[C@@H]1CC(C)=C(/C=C/C(C)=C/C=C/C(C)=C/C=C/C=C(C)/C=C/C=C(C)/C=C/C2=C(C)C[C@@H](OC(=O)CCCCCCCCCCCCCCC)CC2(C)C)C(C)(C)C1		36.2 µM (active)
CC1(C)OC[C@@H](COC(=O)CCc2ccc(OC[C@@H](O)CNCCNC(=O)N3CCOCC3)cc2)O1	inactive	
CC(=O)c1ccc(C(C)=O)cc1	inactive	
CC#N	inactive	
Cc1ccc(S(=O)(=O)NC(=O)NC2CCCC2)cc1	inactive	
CC(=O)CC(=O)Nc1ccc(S(=O)(=O)O)cc1	inactive	
O=c1oc2c(O)c(O)cc3c(=O)oc4c(O)c(O)cc1c4c23	inactive	
CO[C@H]1O[C@@H]2O[C@@]3(C)CC[C@H]4[C@H](C)CC[C@@H]([C@H]1C)[C@@]24OO3	inactive	

biological target: Cellular tumor antigen p53 (Homo sapiens) (UniProt P04637); experiment: TOX21_p53_BLA_p3_ratio: Tox21 HCT-116 p53 Agonism Beta-lactamase Assay, Ratio, Phase 3 (AID 2283596)
Procedure, shortened: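 HCT116 p53-bla cells (4000/well) given compound in DMSO (217-fold dilution) after 5 h, incubated 16 h at 37C. CCF4-AM substrate 2 h at room temperature; 460/530 nm emission ratio, gain fitted against DMSO.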

Chain of Cellular tumor antigen p53 (Homo sapiens) (P04637 whole entry, looked up): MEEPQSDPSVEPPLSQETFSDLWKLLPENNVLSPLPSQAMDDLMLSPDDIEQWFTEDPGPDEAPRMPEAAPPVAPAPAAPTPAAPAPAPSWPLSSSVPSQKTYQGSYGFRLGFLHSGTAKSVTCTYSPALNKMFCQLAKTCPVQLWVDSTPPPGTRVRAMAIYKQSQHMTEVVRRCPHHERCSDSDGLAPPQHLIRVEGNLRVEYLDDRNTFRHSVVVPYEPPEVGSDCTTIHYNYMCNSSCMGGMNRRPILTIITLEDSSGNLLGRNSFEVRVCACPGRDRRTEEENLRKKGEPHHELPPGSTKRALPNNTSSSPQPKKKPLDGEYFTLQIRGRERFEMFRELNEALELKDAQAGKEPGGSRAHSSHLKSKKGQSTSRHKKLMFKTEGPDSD

Structure (SMILES)	outcome	AC50
Cc1ccc(C(C)(C)c2ccc(C)cc2)cc1	inactive	
CCCCNC(=O)NCCCC	inactive	
N[C@@H](CSCCCO)C(=O)O	inactive	
CCNS(=O)(=O)c1ccc(C)cc1	inactive	
CN(C)C(=O)Oc1ccc[n+](C)c1	inactive	
CCCCOc1ccc(OCCCN2CCOCC2)cc1	inactive	
C=C1C(=O)O[C@H]2[C@H]1CC/C(C)=C/CC[C@@]1(C)O[C@@H]21		34.3 µM (active)
N[C@H]1CN(c2c(F)cc3c(=O)c(C(=O)O)cn(C4C[C@H]4F)c3c2Cl)CC12CC2 (stereo partly specified)	inactive	
CC(C(=O)O)c1ccc2c(c1)Cc1cccnc1O2 (stereo unspecified)	inactive	
O=C(O)c1ccc(NC(=O)[C@H](Cc2ccc(O)cc2)NC(=O)c2ccccc2)cc1	inactive	
O=C(Cn1c(=O)sc2ccc(Cl)cc21)N1CCN(CCO)CC1	inactive	
CN[C@@H]1[C@@H](O)[C@@H](O[C@@H]2[C@@H](O)[C@H](O[C@H]3O[C@H](CN)[C@@H](O)[C@H](O)[C@H]3O)[C@@H](N)C[C@H]2NC(=O)C(O)CN)OC[C@]1(C)O (stereo partly specified)	inactive	
CC1=C(/C=C/C(C)=C/C=C/C(C)=C/C=C/C=C(C)/C=C/C=C(C)/C=C/C2=C(C)C(=O)CCC2(C)C)C(C)(C)CCC1=O	inactive	
O[C@@H]1CO[C@H]2[C@@H]1OC[C@@H]2O	inactive	
COC(=O)c1cc(C(=O)OC)cc(S(=O)(=O)O)c1	inactive	
Cc1ccc(N)nc1	inactive	
C[C@H]1O[C@H](O[C@H]2[C@H](O)[C@@H](O)[C@@H](O[C@H]3[C@H](O)[C@@H](O)[C@H](O)O[C@@H]3CO)O[C@@H]2CO)[C@H](O)[C@@H](O)[C@@H]1N[C@H]1C=C(CO)[C@@H](O)[C@H](O)[C@H]1O	inactive	
NCCCC[C@H](NC(=O)[C@@H]1CCCN1C(=O)[C@@H]1CSSC[C@H](NC(=O)CNC(=O)CNC(=O)CN)C(=O)N[C@@H](Cc2ccc(O)cc2)C(=O)N[C@@H](Cc2ccccc2)C(=O)N[C@@H](CCC(N)=O)C(=O)N[C@@H](CC(N)=O)C(=O)N1)C(=O)NCC(N)=O (H-GGGCYFQNCPKG-NH2; disulfide 4-9)	inactive	
BrC(Br)C(Br)Br	inactive	

Structure (SMILES)	outcome	AC50
O=C(/C=C/c1ccc(O)c(O)c1)O[C@@H](C(=O)O)[C@@H](OC(=O)/C=C/c1ccc(O)c(O)c1)C(=O)O	inactive	
COc1cc2c(cc1OC)C(C(C(=O)N(CCc1ccc(OC)c(OC)c1OC)CCc1ccc(OC)c(OC)c1OC)c1ccccc1)=NCC2 (stereo unspecified)	inactive	
Oc1ccc(CCNCCCCCCNCCc2ccccc2)cc1O	inactive	
NCCCC(O)(P(=O)(O)O)P(=O)(O)O	inactive	
Cc1ccccc1C(=O)Nc1ccc(C(=O)N2CCCC(O)c3cc(Cl)ccc32)c(C)c1 (stereo unspecified)	inactive	
O=C(O)c1cc(C(=O)O)cc(C(=O)O)c1	inactive	
CCOC(=O)[C@H](CCc1ccccc1)N[C@@H](C)C(=O)N1Cc2cc(OC)c(OC)cc2C[C@H]1C(=O)O	inactive	
CC(C)(O)CCC(C)(C)O	inactive	
CC1CCCCN1CCCOC(=O)c1ccccc1 (stereo unspecified)	inactive	
CN1CCCC(CC2c3ccccc3Sc3ccccc32)C1 (stereo unspecified)	inactive	
O=S(=O)(O)c1cccc(S(=O)(=O)O)c1	inactive	
CCCCCCCCCCCCCCCC(=O)O[C@@H]1CC(C)=C(/C=C/C(C)=C/C=C/C(C)=C/C=C/C=C(C)/C=C/C=C(C)/C=C/C2=C(C)C[C@@H](OC(=O)CCCCCCCCCCCCCCC)CC2(C)C)C(C)(C)C1	inactive	
CC1(C)OC[C@@H](COC(=O)CCc2ccc(OC[C@@H](O)CNCCNC(=O)N3CCOCC3)cc2)O1	inactive	
CC(=O)c1ccc(C(C)=O)cc1	inactive	
CC#N	inactive	
Cc1ccc(S(=O)(=O)NC(=O)NC2CCCC2)cc1	inactive	
CC(=O)CC(=O)Nc1ccc(S(=O)(=O)O)cc1	inactive	
O=c1oc2c(O)c(O)cc3c(=O)oc4c(O)c(O)cc1c4c23	inactive	
CO[C@H]1O[C@@H]2O[C@@]3(C)CC[C@H]4[C@H](C)CC[C@@H]([C@H]1C)[C@@]24OO3	inactive	
